In PubChem BioAssay (NCI) one finds growth data, which are given here for 40 compounds.

The panel holds about 83,000 compounds, 20% with a hit somewhere; the sample as a whole holds those more often.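 Single-dose data. Exposure time 48 hours. Values below 10 considered active.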 Unmarked numbers belong to inactive results. The source made the active and inactive calls.

The subject of the assay is ACHN renal. The assay can be described thus: NCI-60 one-dose screen, 48 h (100 = growth as untreated, 0 = no growth, -100 = all killed). The following applies: 10 µM. As to the method: Growth inhibition of the ACHN human tumor cell line is measured as a screen for anti-cancer activity. Cells are grown in 96 well plates and exposed to the test compound for 48 hours. Compounds are tested at a single concentration, which is 10^-5 M for most compounds. The reported endpoint is percent growth (GI% or GIPRCNT), where numbers from 0 - 100% represent growth inhibition, and numbers from -100% - 0 represent cell death. For example, a value of 40 represents 60% growth inhibition. A value of 0 means no net growth occurred over the course of the experiment. A value of -40 indicates 40% of cells at the beginning of the experiment died by the end of the experiment. A value of -100 means all cells are dead at the end of the experiment.
NCI-60 Human Tumor Cell Lines Screen was performed using the standard one-dose NCI protocol, which is described in more detail at https://dtp.cancer.gov/discovery_development/nci-60/default.htm.
Compounds with GIPRCNT values below 10 were considered active. Activity score was based on GIPRCNT using the following formula: […]
Score is 0 for GIPRCNT values of 100 or above, 50 for GIPRCNT values of 0, and 100 for GIPRCNT values of -100.
In the case of `N=C(N)c1ccc(-c2ccc(-c3cccs3)s2)cc1`, the growth was 85.8%.

In the case of `Clc1ccc(-c2cn(-c3ccccc3)c(-c3ccccc3)n2)c(Cl)c1`, the growth is -100% (active).

Consider `Cc1cccc(C)c1NC(=O)c1sc2nc3c(cc2c1N)C(=O)CCC3`, for which the growth was 89.6%.

As to `COC(=O)[C@@H]1[C@H](O)[C@H](C)[C@H](O)[C@@](C)(O)/C=C\C=C(C)C(=O)Nc2c(C)c(OC(C)=O)c3c(c2O)C(=O)C(C)=C2OCOC(=C23)C(C)=C[C@@](C)(O)[C@H](O)[C@@H](C)[C@H]1OC(C)=O`, the growth is 110%.

Take `COc1ccc(Nc2ccnc(NCCNc3ccnc4cc(Cl)ccc34)n2)cc1`: the growth is 57.3%.

Turning to `CC(=O)/C(=C/c1ccccc1)C(=O)CC(C)C`, the growth is 84.7%.

As for `Cc1cs/c(=N\NC(=O)c2cc(-c3cc4ccccc4o3)nn2-c2ccccc2)n1-c1ccccc1`, the growth was 88.7%.

Regarding `C#Cc1ccc(-n2c(/C=C/c3ccc(O)c(OC)c3)nc3ncccc3c2=O)cc1`, the growth was 97.3%.

On to `N#CCCN1C/C(=C/c2ccc(Br)cc2)C(=O)/C(=C/c2ccc(Br)cc2)C1`, for which the growth is -53.5% (active).

For the compound `N#CSCC1CC(O)(c2ccccc2)CC(c2ccc(Cl)cc2)O1` (stereo not given), the growth was 48.3%.

Turning to `COc1cccc(NC(=O)c2sc3nc4c(cc3c2N)C(O)CCC4)c1` (stereo not given), the growth is 42%.

As to `COC(=O)C(=C\c1ccc2c(c1)OCO2)/C(=C/c1ccc2c(c1)OCO2)C(=O)OC`, the growth was 94.3%.

On to `CCN(CC)CCN1CC(=O)Nc2cc(Cl)ccc21`, for which the growth is 104%.

For the compound `COc1ccc2c(c1)O/C(=C\c1ccc([N+](=O)[O-])s1)C2=O`, the growth is 25.4%.

Turning to `COc1ccc(CN2CCC(N3CCCC3=O)c3cc(Cl)ccc32)cc1` (stereo not given), the growth is 101%.

In the case of `COc1ccc(/C=C2/CN(C(=O)c3ccccc3F)C/C(=C\c3ccc(OC)cc3)C2=O)cc1`, the growth was 65.2%.

`Cc1ccc(NC(=O)Nc2cccnc2)cc1NC(=O)Nc1cccnc1`: the growth was 83.8%.

Regarding `Nc1c(C(=O)Nc2ccccc2)sc2nc3c(cc12)C(O)CCC3` (stereo not given), the growth is 48.2%.

With `Clc1ccc(Sc2nc(NC3CC3)nc(Sc3ccc(Cl)cc3)n2)cc1`, the growth is 84.6%.

Consider `COc1ccc(NC2=NC(C)(CO)CS2)cc1` (stereo not given), for which the growth is 96.7%.

For `CN1CCC(CNc2cc(C3(C(=O)Nc4cc(C(=O)Nc5ccc(Cl)c(C(F)(F)F)c5)ccc4F)CC3)ncn2)CC1`, the growth was 20.1%.

For the compound `O=C(NC(Cc1ccc(O)cc1)C(=O)N=Nc1c(O)[nH]c2ccccc12)c1ccccc1` (stereo not given), the growth is 114%.

As to `CCCC(F)C(=O)O` (stereo not given), the growth is 106%.

In the case of `O=c1c2ccccc2nc(SCCN2CCCCC2)n1CCc1ccccc1`, the growth is 102%.

With `Nc1c(C(=O)Nc2ccccc2)sc2nc3c(cc12)CCCC3`, the growth was 51.5%.

For the compound `COc1cc(-c2nc(-c3nnc(-c4ccc(F)c(Cl)c4)o3)c3ccccn23)cc(OC)c1OC`, the growth was 10.7%.

Regarding `O=C1Nc2ccc(Cl)cc2/C1=C\c1c(-c2ccc(Cl)cc2)nc2sc(C3CC3)nn12`, the growth is 44.4%.

On to `CC(=O)c1cc(Br)ccc1O`, for which the growth was 105%.

As for `CCN(CC)CCOc1nc2ccc(OC)cc2c2c1-c1ccc(OC)cc1C2=O`, the growth was -93% (active).

Take `CC/C(=C(/c1ccc(OCCN(C)C)cc1)c1ccc(OC(=O)CCCCC(=O)c2c(C)[nH]c(/C=C3\N=C(c4ccc[nH]4)C=C3OC)c2C)cc1)c1ccccc1`: the growth was 67.1%.

In the case of `CCN(CC)Cc1cc(Nc2ccnc3cc(Cl)ccc23)ccc1OC`, the growth is 97%.

Turning to `COc1ccc(-c2nc3ncccn3c2-c2nnc(-c3ccsc3C)o2)cc1`, the growth was 72.3%.

Turning to `CN(C)CCS(=O)(=O)CCN(C)C`, the growth was 107%.

For `O=S(=O)(NCCCNc1nccc(-c2c(-c3ccc(F)cc3)nc3sccn23)n1)c1ccc(F)cc1`, the growth is 30.8%.

`Clc1nc(Cl)c2c(ncn2C/C=C\Cn2cnc3c(Cl)nc(Cl)nc32)n1`: the growth was -100% (active).

With `OCC1OC(n2cnc3c(N/N=C\c4ccccn4)ncnc32)C(O)C1O` (stereo not given), the growth is 11.8%.

As for `Cc1cc(Nc2ccc(Cl)cc2)nc(NCCCNc2ccnc3cc(Cl)ccc23)n1`, the growth was -81.1% (active).

In the case of `O=C(Nc1ccc(CO)cc1)c1ccccc1Nc1ccnc(C(F)(F)F)c1`, the growth is 103%.

Regarding `COc1ccc(OC)c(/C=C/c2nc(SCc3ccccc3)n(-c3ccc(Cl)cc3)n2)c1`, the growth was 80.8%.

As for `Nc1ncnc2[nH]c(=O)[nH]c12`, the growth is 98.9%.
